Experiment [1] can be described thus: qHTS assay to identify small molecule antagonists of the glucocorticoid receptor (GR) signaling pathway - cell viability counter screen (AID 720693). Also: nearly all actives have a fitted effect of over 55% in size.
Experiment [2] in a line: qHTS assay for identifying genotoxic compounds that show differential cytotoxicity against isogenic chicken DT40 cell lines with known DNA damage response pathways - wild type cell line (AID 743012). Also: nearly all actives have a fitted effect of over 60% in size. An outline of the steps: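 Viability by ATP luminescence (CellTiter-Glo, 30 min RT) after 40 h compound treatment at 37 C/5% CO2, using 300 parental DNA repair-proficient DT40 cells per well.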
On the technique in general: Quantitative high-throughput screening tests each substance at several concentrations.

The nature of experiment [3]: qHTS assay for identifying genotoxic compounds that show differential cytotoxicity against isogenic chicken DT40 cell lines with known DNA damage response pathways - Rev3 mutant cell line (AID 743014). Also: nearly all actives have a fitted effect of over 55% in size.
The nature of experiment [4]: qHTS assay for identifying genotoxic compounds that show differential cytotoxicity against isogenic chicken DT40 cell lines with known DNA damage response pathways - Rad54/Ku70 mutant cell line (AID 743015). Also: nearly all actives have a fitted effect of over 60% in size.
A short description of experiment [5]: qHTS assay to identify small molecule antagonists of the androgen receptor (AR) signaling pathway - cell viability counter screen (AID 743033; also: nearly all actives have a fitted effect of over 45% in size).
A short description of experiment [6]: qHTS assay to identify small molecule antagonists of the androgen receptor (AR) signaling pathway using the MDA cell line - cell viability counter screen (AID 743041; also: nearly all actives have a fitted effect of over 45% in size). The gist of the method:
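Viability read by CellTiter-Fluor fluorescence in the same wells as the antagonist screen, added after 15.5 h of a 16 h, 37C exposure. Human breast carcinoma MDA-kb2 AR-luc cells, compounds co-dosed with agonist R1881.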

The nature of experiment [7]: qHTS assay to identify small molecule antagonists of the thyroid receptor (TR) signaling pathway - cell viability counter screen (AID 743064). Also: nearly all actives have a fitted effect of over 50% in size. An outline of the steps:
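Counter screen for cytotoxicity: compound plus T3 (1 nM final) on GH3.TRE-Luc cells, 23.5 h at 37 °C, then fluorescence viability readout with CellTiter-Fluor.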

From PubChem BioAssay (Tox21) come the findings set out here.

“And” between values parts separate entries of the source, which are not always exact repeats. Equal values may be shown once. Results filed as inconclusive are left out. Where a structure was tested more than once in an assay, its records may differ in their call. The source made the active and inactive calls. Calls follow the shape of the dose curve; as a rule, active = well fitted curve in the direction sought with a large enough effect in the repeat runs; inconclusive = weak or mixed curves; inactive = no such curve, though single readings can be large; an effect the other way counts as inactive or inconclusive.
Potency is read from the fitted curve at half-maximal effect.

As to `CCCCC/C=C/CC1CC(=O)OC1=O` (stereo not given), the Potency result in experiment [1], in experiment [2], in experiment [3], in experiment [4], in experiment [5] and in experiment [6] was “inactive” each time. The Potency result in experiment [7] is “inactive”.

Regarding `CC(C)CCCCCCc1ccc(O)cc1`, the Potency in experiment [1] is 25 µM (active); in experiment [2] it was 21.1 µM (active) and 62.2 µM (active) and 27.3 µM (active); in experiment [3], 11.9 µM (active) and 17.5 µM (active) and 30.6 µM (active); in experiment [4] it was 21.1 µM (active) and 62.2 µM (active) and 27.3 µM (active); in experiment [7], 17.5 µM (active) and 24.3 µM (active). Moreover, the Potency entry in experiment [5] and in experiment [6] was “inactive” in each case.

Turning to `CCC(=O)/C=C/C1C(C)=CCCC1(C)C` (stereo not given), the Potency entry in experiment [1], in experiment [2], in experiment [3], in experiment [5], in experiment [6] and in experiment [7] was “inactive” each time. Further, the Potency entry in experiment [4] was “inactive and 61.1 µM (active)”.

Regarding `CO[Si](OC)(OC)c1ccccc1`, the Potency entry in experiment [1], in experiment [2], in experiment [3], in experiment [4], in experiment [5] and in experiment [7] was “inactive” in each case.

Regarding `CC(C)(C)NC(=O)[C@@H]1CN(Cc2cccnc2)CCN1C[C@@H](O)C[C@@H](Cc1ccccc1)C(=O)N[C@H]1c2ccccc2C[C@H]1O`, the Potency result in experiment [1], in experiment [5], in experiment [6] and in experiment [7] was “inactive” in each case. The Potency is 23.7 µM (active) and inactive in experiment [2]; 23.7 µM (active) and inactive in experiment [3]; 18.8 µM (active) in experiment [4].

`CCCCCCC(O)CCCCCCCCCCC(=O)O` (stereo not given): the Potency entry in experiment [1], in experiment [2], in experiment [3], in experiment [5], in experiment [6] and in experiment [7] was “inactive” in each case. Further, the Potency result in experiment [4] is “inactive and 48.6 µM (active)”.

As for `COC(=O)[C@H]1[C@H]2C[C@@H]3c4[nH]c5cc(OC)ccc5c4CCN3C[C@H]2C[C@@H](OC(=O)c2cc(OC)c(OC)c(OC)c2)[C@@H]1OC`, the Potency entry in experiment [1] and in experiment [6] was “inactive” each time. Besides, the Potency is 13.3 µM (active) and 17.7 µM (active) in experiment [2]; 18.8 µM (active) and 25 µM (active) in experiment [3]; 18.8 µM (active) and 24.3 µM (active) and 22.3 µM (active) in experiment [4]; “inactive and 21.8 µM (active)” in experiment [5]; 11.9 µM (active) and 24.3 µM (active) in experiment [7].

As for `O=C1CC2(CCCC2)CC(=O)N1CCCCN1CCN(c2ncccn2)CC1`, the Potency result in experiment [1], in experiment [6] and in experiment [7] was “inactive” in each case. Also, the Potency in experiment [2] is 21.1 µM (active) and 13.7 µM (active); in experiment [3], 7.7 µM (active); in experiment [4], 21.1 µM (active) and 15.4 µM (active); in experiment [5], “inactive and 21.9 µM (active)”.

On to `Cc1cc(C2(c3cc(C)c(O)cc3C)OS(=O)(=O)c3ccccc32)c(C)cc1O`, for which the Potency entry in experiment [1], in experiment [2], in experiment [3], in experiment [4] and in experiment [5] was “inactive” throughout. In addition, the Potency in experiment [6] is 30.6 µM (active); in experiment [7], 54.5 µM (active).

Turning to `Cc1cc(C(C)(C)C)c(O)c(C(C)(C)C)c1`, the Potency result in experiment [1], in experiment [2], in experiment [5], in experiment [6] and in experiment [7] was “inactive” in each case. The Potency entry was “inactive and 30.6 µM (active)” in experiment [3]; “inactive and 27.3 µM (active)” in experiment [4].

With `NNCCc1ccccc1`, the Potency result in experiment [1], in experiment [2], in experiment [3], in experiment [4], in experiment [5] and in experiment [6] was “inactive” throughout. Further, the Potency result in experiment [7] was “inactive and 27.4 µM (active)”.

On to `CCCCCCCCCCCC[N+](C)(C)C`, for which the Potency in experiment [1] was 24.5 µM (active) and 17.4 µM (active) and 38.9 µM (active); in experiment [2], 861 nM (active) and 243 nM (active) and 217 nM (active); in experiment [3], 432 nM (active) and 137 nM (active) and 217 nM (active); in experiment [4] it was 543 nM (active) and 217 nM (active); in experiment [5], 48.9 µM (active) and 49 µM (active) and 38.9 µM (active); in experiment [7], 17.2 µM (active) and 13.7 µM (active) and 15.4 µM (active).

With `CCOC(=O)C(C)C(C)=O` (stereo not given), the Potency result in experiment [1], in experiment [2], in experiment [3], in experiment [4], in experiment [5] and in experiment [6] was “inactive” in each case. Besides, in experiment [7], the Potency entry is “inactive”.

With `CCN1CCCC1CNC(=O)c1cc(S(=O)(=O)CC)c(N)cc1OC` (stereo not given), the Potency entry in experiment [1], in experiment [2], in experiment [3], in experiment [4], in experiment [5] and in experiment [6] was “inactive” each time. The Potency entry in experiment [7] was “inactive”.

On to `c1ccc2c(c1)CCCC2C1=NCCN1` (stereo not given), for which the Potency result in experiment [1], in experiment [2], in experiment [3], in experiment [4], in experiment [5] and in experiment [6] was “inactive” in each case. The Potency entry in experiment [7] is “inactive”.

With `CC(=O)OCCOCCOCCOC(C)=O`, the Potency result in experiment [1], in experiment [2], in experiment [3], in experiment [4], in experiment [5] and in experiment [6] was “inactive” in each case. In experiment [7], the Potency result was “inactive”.

On to `OCCOCCN1CCN(C(c2ccccc2)c2ccc(Cl)cc2)CC1` (stereo not given), for which the Potency result in experiment [1], in experiment [5] and in experiment [6] was “inactive” throughout. Besides, the Potency in experiment [2] is 38.1 µM (active); in experiment [3] it was 21.4 µM (active); in experiment [4] it was 30.2 µM (active); in experiment [7] it was 26.9 µM (active).

Consider `c1cc(C(c2ccc(OCC3CO3)cc2)C(c2ccc(OCC3CO3)cc2)c2ccc(OCC3CO3)cc2)ccc1OCC1CO1` (stereo not given), for which the Potency result in experiment [1], in experiment [5] and in experiment [6] was “inactive” each time. For the same compound, the Potency was 20.1 µM (active) and 3.43 µM (active) in experiment [2]; 357 nM (active) and 385 nM (active) in experiment [3]; 6.34 µM (active) and 3.06 µM (active) in experiment [4]; 48.5 µM (active) in experiment [7].

Turning to `CC1=C(C=O)C(C)(C)CC=C1`, the Potency result in experiment [1], in experiment [2], in experiment [3], in experiment [4], in experiment [5] and in experiment [6] was “inactive” throughout. The Potency result in experiment [7] is “inactive”.

In the case of `O=c1n(CC2CO2)c(=O)n(CC2CO2)c(=O)n1CC1CO1` (stereo not given), the Potency entry in experiment [1], in experiment [5] and in experiment [6] was “inactive” in each case. Also, the Potency is 376 nM (active) and 193 nM (active) in experiment [2]; 53.1 nM (active) and 38.6 nM (active) in experiment [3]; 944 nM (active) and 217 nM (active) in experiment [4]; 12.1 µM (active) and 27.3 µM (active) in experiment [7].

Regarding `Cc1cccc(O)c1C`, the Potency result in experiment [1], in experiment [2], in experiment [3], in experiment [4], in experiment [5] and in experiment [6] was “inactive” each time. The Potency entry in experiment [7] was “inactive”.
